Assay results reported in PubChem BioAssay AID1159580 (chemical genetic matrix, 2015).
Values joined by “and” are separate entries in the source; they are usually repeats but may differ in a detail not shown here. Equal values may be shown once. Hit rate of the full screen: of about 5,500 compounds, about 2,000 (36%) were called active. Inconclusive results (about 18%) are left out. No stated cut-off is given here; in the data, active means normalized growth mostly below about 0.91 (no sharp cut-off); inconclusive means no clear call, values can overlap the other calls; inactive means mostly above about 0.92. Some of the results follow.

Test: chemical genetic growth profiling, strain panel (AID 1159580);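 further: tested at 20 µM; growth read once vehicle control cultures reached saturation at 30 °C; 1 = growth at the plate median or of vehicle wells; lower values mean less growth of the strain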
Conditions: S. cerevisiae deletion strains, growth OD

Measured: normalized growth

O=C(N[C@@H](CO)[C@H](O)c1ccc([N+](=O)[O-])cc1)C(Cl)Cl
inactive: locus YAL013W, strain DEP1, active compounds read low 1 | locus YAL021C, strain ccr4, active compounds read low 1.01 | locus YAL026C, strain drs2, active compounds read low 1.03 | locus YAL030W, strain snc1, active compounds read low 0.999 | locus YBL061C, strain skt5, active compounds read low 0.995 | locus YBR009C, strain hhf1, active compounds read low 1.03 | locus YBR021W, strain FUR4, active compounds read low 1.03 | locus YBR023C, strain chs3, active compounds read low 1.02 | locus YBR171W, strain sec66, active compounds read low 1.02 | locus YBR229C, strain ROT2, active compounds read low 1 | locus YBR231C, strain swc5, active compounds read low 1.01 | locus YBR279W, strain paf1, active compounds read low 1.02 | locus YCL011C, strain gbp2, active compounds read low 1.02 | locus YCL016C, strain dcc1, active compounds read low 1.02 | locus YCL029C, strain bik1, active compounds read low 1.03 | locus YCL061C, strain MRC1, active compounds read low 0.998 | locus YCL069W, strain vba3, active compounds read low 1.02 | locus YCR088W, strain abp1, active compounds read low 1.02 | locus YDL005C, strain med2, active compounds read low 1 | locus YDL035C, strain GPR1, active compounds read low 0.997 | locus YDL040C, strain nat1, active compounds read low 1.01 | locus YDL074C, strain BRE1, active compounds read low 1.03 | locus YDL101C, strain DUN1, active compounds read low 1.01 | locus YDL134C, strain PPH21, active compounds read low 1 | locus YDL185W, strain tfp1, active compounds read low 1.01 | locus YDL192W, strain arf1, active compounds read low 1.01 | locus YDR001C, strain nth1, active compounds read low 1.02 | locus YDR069C, strain doa4, active compounds read low 1.02 | locus YDR101C, strain arx1, active compounds read low 1.01 | locus YDR137W, strain rgp1, active compounds read low 1.03 | locus YDR150W, strain NUM1, active compounds read low 0.997 | locus YDR159W, strain sac3, active compounds read low 0.982 | locus YDR162C, strain NBP2, active compounds read low 1 | locus YDR195W, strain ref2 1.09 | locus YDR297W, strain sur2, active compounds read low 1.02 | locus YDR318W, strain mcm21, active compounds read low 1.01 | locus YDR334W, strain swr1, active compounds read low 1 | locus YDR335W, strain msn5, active compounds read low 1.01 | locus YDR388W, active compounds read low 1.01 | locus YDR392W, strain spt3, active compounds read low 0.981 | locus YDR502C, strain sam2, active compounds read low 1.01 | locus YEL003W, strain gim4, active compounds read low 1.01 | locus YEL037C, strain rad23, active compounds read low 1.01 | locus YEL061C, strain CIN8 (second series), active compounds read low 1.02 | locus YEL061C, strain CIN8, active compounds read low 0.996 | locus YER015W, strain faa2, active compounds read low 1.02 | locus YER016W, strain bim1, active compounds read low 1.01 | locus YER110C, active compounds read low 1.01 | locus YER111C, strain swi4, active compounds read low 1.02 | locus YER155C, strain BEM2 (second series), active compounds read low 0.993 | locus YER155C, strain BEM2, active compounds read low 1 | locus YER167W, strain BCK2, active compounds read low 0.987 | locus YFR010W, strain ubp6, active compounds read low 1.02 | locus YGL078C, strain dbp3, active compounds read low 1 | locus YGL086W, strain mad1, active compounds read low 0.994 | locus YGL167C, strain pmr1, active compounds read low 1.01 | locus YGL173C, strain kem1, active compounds read low 1.03 | locus YGL227W, strain vid30, active compounds read low 1.04 | locus YGL240W, strain doc1, active compounds read low 0.983 | locus YGL248W, strain PDE1, active compounds read low 0.998 | locus YGL253W, strain hxk2, active compounds read low 1.03 | locus YGR078C, strain PAC10, active compounds read low 1.02 | locus YGR135W, strain pre9, active compounds read low 1.01 | locus YGR229C, strain SMI1, active compounds read low 0.994 | locus YGR252W, strain gcn5, active compounds read low 0.947 | locus YHR013C, strain ard1, active compounds read low 1.01 | locus YHR027C, strain rpn1, active compounds read low 1.02 | locus YHR030C, strain SLT2, active compounds read low 0.998 and 0.975 | locus YHR079C, strain IRE1 (second series), active compounds read low 1.02 | locus YHR079C, strain IRE1, active compounds read low 1 | locus YHR094C, strain hxt1, active compounds read low 1.01 | locus YHR129C, strain ARP1, active compounds read low 1.01 | locus YHR142W, strain chs7, active compounds read low 1.05 | locus YHR200W, strain rpn10, active compounds read low 1.01 | locus YIL066C, strain RNR3, active compounds read low 1.01 | locus YIL073C, strain SPO22, active compounds read low 0.964 | locus YIL125W, strain kgd1, active compounds read low 0.998 | locus YIR030C, strain dcg1, active compounds read low 1.01 | locus YJL092W, strain hpr5, active compounds read low 1.02 | locus YJL095W, strain BCK1 (second series), active compounds read low 1.02 | locus YJL095W, strain BCK1, active compounds read low 1.04 and 0.945 | locus YJL115W, strain asf1, active compounds read low 1.01 | locus YJL129C, strain trk1, active compounds read low 1.01 | locus YJL134W, strain LCB3, active compounds read low 1 | locus YJL154C, strain vps35, active compounds read low 1.03 | locus YJL164C, strain tpk1, active compounds read low 1.03 | locus YJL166W, strain qcr8, active compounds read low 1.02 | locus YJL168C, strain set2, active compounds read low 1.01 | locus YJL187C, strain SWE1 (second series), active compounds read low 1.02 | locus YJR043C, strain POL32, active compounds read low 1.03 | locus YJR066W, strain TOR1, active compounds read low 0.962
